# Hits are enriched below; roughly 7.1% of the tested compounds scored in any of these assays.
# PTK2B oligo ant = blocks oligomerization of human Pyk2 in cells. Q293 cells, Pyk2 FERM NanoBiT luminescence; stronger effect = lower value. AID 1347419. Q14289. z-score (the deposit names both 25 µM and 10 µM). 0.83% of 99,000 active;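 active = Z-score of -3 or lower, scaled per plate to the spread of control and sample wells; inactive = z-score above -3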;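 note: negative z-score means lost luminescence so less FERM oligomerization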
# Target sequence (Q14289 whole entry, looked up): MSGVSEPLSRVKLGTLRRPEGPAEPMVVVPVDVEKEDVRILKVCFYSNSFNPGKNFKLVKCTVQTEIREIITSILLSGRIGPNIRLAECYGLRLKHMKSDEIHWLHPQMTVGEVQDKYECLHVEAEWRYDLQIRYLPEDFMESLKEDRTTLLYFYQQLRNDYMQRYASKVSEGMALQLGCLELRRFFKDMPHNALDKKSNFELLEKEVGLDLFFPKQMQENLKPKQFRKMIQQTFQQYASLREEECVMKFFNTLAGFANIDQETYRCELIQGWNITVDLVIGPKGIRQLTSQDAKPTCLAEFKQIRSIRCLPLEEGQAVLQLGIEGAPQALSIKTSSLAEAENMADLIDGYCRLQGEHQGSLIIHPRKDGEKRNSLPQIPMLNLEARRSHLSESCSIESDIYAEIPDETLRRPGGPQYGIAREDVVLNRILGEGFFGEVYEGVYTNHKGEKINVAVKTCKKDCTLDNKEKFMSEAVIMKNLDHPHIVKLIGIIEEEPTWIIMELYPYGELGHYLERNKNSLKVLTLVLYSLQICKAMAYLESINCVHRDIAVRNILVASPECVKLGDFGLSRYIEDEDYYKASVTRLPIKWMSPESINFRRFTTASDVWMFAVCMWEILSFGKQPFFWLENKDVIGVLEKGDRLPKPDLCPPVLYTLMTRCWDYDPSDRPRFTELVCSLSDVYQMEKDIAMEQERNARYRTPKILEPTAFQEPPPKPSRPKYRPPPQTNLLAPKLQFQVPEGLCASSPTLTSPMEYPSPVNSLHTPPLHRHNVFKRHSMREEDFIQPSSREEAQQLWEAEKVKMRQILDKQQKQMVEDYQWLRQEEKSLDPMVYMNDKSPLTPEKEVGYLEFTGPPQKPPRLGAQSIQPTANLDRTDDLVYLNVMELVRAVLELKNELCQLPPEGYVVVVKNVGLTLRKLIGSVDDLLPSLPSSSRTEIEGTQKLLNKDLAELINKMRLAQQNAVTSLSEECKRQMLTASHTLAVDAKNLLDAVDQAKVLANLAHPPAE
# M1 ag = agonists of M1 muscarinic receptor | CHO-M1 cells, Fluo-4 calcium fluorescence, agonist mode; stronger effect = higher value | B-score at 10 µM | 3% of 64,000 active | AID 626;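 active = fluorescence rise, raw or as B-score row- and column-corrected plate score, outside the 99.7% band of its plate's samples, either direction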
# Cav3 T inh = inhibitors of human Cav3.2 T-type calcium channel | Cav3.2-expressing cells, Fluo-4 calcium fluorescence FDSS; stronger effect = lower value | O95180 | AID 449739 | B-score at 10 µM | 4% of 100,000 active;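 active = single-dose well whose peak fluorescence ratio is a statistical outlier from its plate by either plate-standardised score or position-corrected B-score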
# M1 antagonist = antagonists of rat M1 muscarinic receptor | P08482 | CHO-M1 cells, Fluo-4 calcium, ACh EC80 antagonist mode; stronger effect = lower value | B-score at 10 µM | 3.4% of 64,000 active;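 active = calcium fluorescence response, raw or row-and-column corrected B-score, differing from the plate sample mean either way at a set confidence level, mostly lower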
# M1 ag confirm = rat M1 muscarinic agonism, confirmation; shares compounds with M1 ag; AID 1488; CHO-M1 cells, Fluo-4 calcium fluorescence, agonist mode; actives lie on both sides; fluorescence change (max-min) at 10 µM; 19% of 1,700 active;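 active = fluorescence change differs from the solvent-only DMSO control mean at a set confidence level in both duplicate runs; inconclusive = differs from solvent-only control mean in just one of two runs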;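 note: an EC20 dose of acetylcholine follows compound addition during the same imaging run; raw fluorescence intensity difference in instrument units with no normalization to controls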
# M4 agonist ctr = counter-screen for M1 agonists: activity at rat M4 receptor. fluorescence change (max-min) at 10 µM. CHO M4/Gqi5 cells, Fluo-4 calcium fluorescence, agonist mode; actives lie on both sides. shares compounds with M1 ag. 9% of 1,700 active. AID 1741;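 active = fluorescence change differing from the plate's solvent-only control wells at 99.7% confidence in both duplicates, whether higher or lower; inconclusive = differs from solvent controls in only one of two duplicates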
# The depositor's hits bear a star; u = inconclusive; x = no result shown.
SMILES,PTK2B oligo ant,M1 ag,Cav3 T inh,M1 antagonist,M1 ag confirm,M4 agonist ctr
c1ccc2c(CCNc3ncnc4nc[nH]c34)c[nH]c2c1,x,3.9*,x,-0.17,-9.3,-20
CCS(=O)(=O)NCc1csc(C)n1,-0.17,0.63,0.63,1.1,x,x
CCOC(=O)Cc1csc(SCC(=O)c2c(N)n(CC(C)C)c(=O)n(C)c2=O)n1,2.1,8.9*,x,-2.9*,-2.6,14
COC(=O)CSc1nc(C)cc(Oc2ccccc2)n1,x,-0.51,0.4,0.0019,x,x
CC(C)(CO)C(O)C(=O)NCCC#N (centres undefined),x,x,0.99,x,x,x
O=C(CC(NS(=O)(=O)c1ccc(Cl)cc1)c1ccco1)NCc1ccco1 (centres undefined),-0.53,-2.9*,x,0.018,u,-55
CCCNC(=O)CC1C(=O)N(Cc2ccccc2)C(C)c2nc3ccccc3n21 (centres undefined),-0.13,x,-0.062,x,x,x
CN1CCN(c2nc(-c3cccs3)cc(C(F)(F)F)n2)CC1,-0.67,3.1*,0.18,-18*,u,u
COC(=O)C1=C(C)NC(C)=C(C(=O)OC)C1c1ccc(NC(C)=O)cc1,0.31,0.1,0.8,1.2,x,x
COc1ccc(CN2C(=O)c3ccccc3C(/C=N\OCc3ccc(C)cc3)C2=O)cc1 (centres undefined),0.04,x,0.42,x,x,x
CC1(C)CC[C@@]23CC[C@]4(C)[C@@](OC2=O)(C3C1)[C@H]1O[C@H]1C1[C@@]2(C)CC[C@H](O)C(C)(C)C2CC[C@]14C (some centres undefined),x,x,0.027,x,x,x
COC(=O)CNc1c(-c2ccccn2)nc2ccc(Br)cn12,0.13,5.1*,-0.28,0.5,27,-32
COc1ccc(NC(=S)NCCc2ccccc2)c(OC)c1,0.27,x,-0.03,x,x,x
CC(C)(C)OC(=O)CNC(=O)c1[nH]cnc1C(=O)N[C@@H](CCCCNC(=O)OC(C)(C)C)C(=O)OC(C)(C)C,x,x,-1,x,x,x
CCCCCC(=O)Nc1cccc(C2=NOC3(C2)C[C@@H](C(N)=O)N(C(=O)CC(c2ccccc2)c2ccccc2)C3)c1 (some centres undefined),x,x,-1.8,x,x,x
CCOC(=O)N1CCN(C(=O)C2CCN(C(=O)c3cc4sccc4n3CC)CC2)CC1,x,3.8*,0.56,-0.37,-2.7,-10
COC(=O)c1cc(=O)n(Cc2ccco2)c(=Nc2ccc(F)c(Cl)c2)s1,x,7.1*,-1.9,-0.66,-15,-39
Cc1c(C(=O)OCCOC(C)C)[nH]c2c1C(=O)CC(c1ccco1)C2 (centres undefined),x,6.7*,-2,-2*,u,-80*
O=C(c1ccc(Cl)cc1)N1CCC(O)(CSc2ccc(Cl)cc2Cl)CC1,-1.9,x,-2.1,x,x,x
CCOC(=O)c1ccc(S(=O)(=O)Nc2ccccc2-c2nnn(CC)n2)cc1,-1.1,3.8*,-1.5,-3*,u,u
CCOC(=O)c1ccc(NS(=O)(=O)c2ccc(SC)cc2)cc1,-2.8,0.15,-1.2,0.26,x,x
Cc1ccc(-c2nn(-c3ccccc3)cc2/C=N/NC(=O)CSc2nnc(C)n2-c2ccccc2)cc1,-1.6,x,-4.5*,x,x,x
CN(C)c1ccc(/C=C/C(O)=C2/C(=O)N(C)C3(C)CC2c2ccccc2O3)cc1 (centres undefined),x,28*,-6.2*,0.17,232*,229*
CCN1CCN(CC(O)COCc2ccccc2)CC1 (centres undefined),-1.1,0.27,-0.3,0.57,x,x
CCOC(=O)C1CCN(c2c(N3CCCC(C(=O)OCC)C3)c(=O)c2=O)CC1 (centres undefined),x,27*,0.63,-0.13,38,u
SMILES,PTK2B oligo ant,M1 ag,Cav3 T inh,M1 antagonist,M1 ag confirm,M4 agonist ctr
CCOC(=O)CSc1nc2c(c(=O)n(C)c(=O)n2C)n1CCCc1ccccc1,1.1,1.7,-0.84,-0.9,x,x
C=CCn1c(=O)/c(=C/c2cc(OC)c(OC)c(OC)c2)s/c1=C(/C#N)c1nc2ccccc2n1C,-1.3,77*,-3.6,-0.84,u,118
COc1ccc(-c2nc(CN3CCC(C(=O)NC4CCCc5ccccc54)CC3)c(C)o2)cc1OC (centres undefined),x,-0.98,x,-0.0015,x,x
CCCCNC(=O)c1onc(CSc2ccc(C(C)C)cc2)c1C(=O)O,x,x,-0.17,x,x,x
COC(=O)CSc1cc(SCC(=O)OC)c(C#N)c(SCC(=O)OC)c1,1.9,9.5*,1.1,-1.1,-21,-64*
O=C1CN(C(=O)c2ccc(Br)o2)C(c2ccc(F)cc2)c2cc(Cl)ccc2N1 (centres undefined),-2.2,2.8*,-6.8*,-0.84,-15,u
N=c1c(C(=O)NCc2ccco2)cc2c(=O)n3ccccc3nc2n1Cc1ccc(Cl)cc1,-0.3,x,-2.1,x,x,x
Cc1ccc(N2C(=O)c3cccc4c(N5CCN(C)CC5)ccc(c34)C2=O)c2cccnc12,x,405*,-4.3*,-3.1*,956*,1220*
COC1(c2ccccc2)NC(=S)NN=C1c1ccccc1 (centres undefined),-0.29,x,0.9,x,x,x
CCN1CC=C2C(C#N)=C(N)C(C#N)(C#N)C(CCc3ccccc3)C2C1 (centres undefined),-0.82,32*,-2.4,-2.5*,247*,u
COc1ccccc1NC(=O)CSc1nnc(C)o1,0.33,2.4*,-0.015,0.078,-12,-29
CCOC(=O)CSC1=NC(=O)/C(=C\c2ccc(Cl)cc2)S1,0.33,x,0.3,x,x,x
Cc1ccc(S(=O)(=O)Nc2cc(C)c(O)c(S(=O)(=O)c3ccc(C)cc3)c2)cc1,-0.1,x,-3.7*,x,x,x
CC1CCc2cccc3c2N1c1cc(C#N)c(C#N)cc1O3 (centres undefined),-1.4,11*,-3.6*,0.029,u,-16
CC(=O)N1CCN(c2ccc(NC(=O)c3ccc(C(C)(C)C)cc3)cc2)CC1,-1.5,2.5*,0.049,-0.6,-2.8,-24
CCN1CCN(Cc2ccc3c(c2)Cc2ccccc2-3)CC1,x,2.2,x,-3.5*,x,x
CCOc1ccc2nc(NC(=O)CS(=O)(=O)c3ccccc3)sc2c1,0.43,2.2*,-0.75,0.32,-16,-38
O=C(NCc1nnc(SC/C=C/c2ccccc2)o1)c1ccco1,0.37,-0.66,-2.2,1.6,x,x
Cc1ccccc1Cn1nc(C)c(NC(=O)c2noc3c2CCc2ccccc2-3)c1C,x,0.24,-6.9*,-0.17,x,x
O=C(COC(=O)C(Cc1ccccc1)NC(=O)c1ccco1)NC1CC1 (centres undefined),0.31,x,1.6,x,x,x
CC(=O)N1CC=C2C(C#N)=C(N)C(C#N)(C#N)C(CCc3ccccc3)C2C1 (centres undefined),0.1,1.6,1.1,-1,x,x
CCOCCCNC(=O)C(NC(=O)c1cnccn1)c1ccc(C)cc1 (centres undefined),-0.05,x,-1.7,x,x,x
O=C(NCC1CCCO1)c1onc(CSc2cccc3ccccc23)c1C(=O)O (centres undefined),x,x,-0.85,x,x,x
CCN=C(NCC)SC1CC(=O)N(c2ccccc2)C1=O (centres undefined),0.8,10*,0.28,-2.1,-11,-28
